Results published in PubChem BioAssay (NCATS).
Results filed as inconclusive are left out. Calls of active or inactive are those of the source. Calls follow the shape of the dose curve; as a rule, active = well fitted activation curve with a large enough effect; inconclusive = small, poorly fitted or top-dose-only effect; inactive = flat fitted curve, though single readings scatter. Numbered stars: 1 amine (or outer) side, 2 acyl side, 3 side chain; on linkers, the order of the positions; unused ones are H or OH. Bridge positions count the residues as written; N and C are the ends. Square brackets hold non-standard residues; d marks the D form. Peptide text beside a SMILES is read from it. ξ: configuration not given here. Phe(3R-OH) = O=C([C@@H](N[*:1])[C@H](O[*:3])c1ccccc1)[*:2]; NMeTrp(4-OMe) = CN[C@@H](Cc1c[nH]c2cccc(OC)c12)C(=O)O; ξThr(3R)(O-yl) = C[C@@H](O[*:3])C(N[*:1])C(=O)[*:2]; NMeThr(3ξ) = CN[C@H](C(=O)O)C(C)O; NMeL = CN[C@@H](CC(C)C)C(=O)O; NMeV = CN[C@H](C(=O)O)C(C)C; ξIle = CC[C@H](C)C(N)C(=O)O; ξV = CC(C)C(N)C(=O)O

Experiment: qHTS for Hypoxia signaling pathway (HIF-1) agonists against the NCATS CANVASS Library (AID 1347375); as to activation: 0% is about no effect
Conditions: HRE-bla ME-180 cells, HIF-1 beta-lactamase reporter, 17 h; series mostly up to 38.3 µM; activation: at the top concentration
From the text: Natural products and their derivatives continue to be wellsprings of nascent therapeutic potential. However, many laboratories have limited resources for biological evaluation, leaving their previously isolated or synthesized compounds largely or completely untested. To address this issue, the Canvass library of natural products was assembled (https://tripod.nih.gov/canvass), in collaboration with academic and industry researchers, for quantitative high-throughput screening (qHTS) across a diverse set of cell-based and biochemical assays. The pure (>85% purity by liquid chromatography/mass spectrometry [LC/MS]) Canvass library of 346 natural products were submitted by 45 academic laboratories and companies around the world. We collected pure natural products to circumvent deconvolution and structure elucidation due to time and resource limitations. The library was formatted into 1536-well plates and evaluated in 50 qHTS (in an 11-pnt concentration series) bioassays with broad scope of disease-relevant mechanisms. The resulting data set from 50 different assays was then systematically analyzed to identify overall trends and specific natural products with interesting biological activities. Reported herein are the results of each individual qHTS and their corresponding assay protocol. During hypoxic conditions, the cellular responses are regulated in large part through the activation of the heterodimeric transcription factor called hypoxia-inducible factor-1 (HIF-1). The assay used is a beta-lactamase reporter gene under control of the hypoxia responsive element (HRE) that has been stably integrated into ME-180 cells. This assay identifies inducers of the HIF-1-signaling pathway. The cytotoxicity of the compound library against HRE-bla ME-180 cell line was tested in parallel by measuring cell viability using CellTiter-Glo assay (Promega, Madison, WI) in the same assay wells. The compounds were also tested for auto fluorescence that may interfere with the biological target readout resulting in potential false positives and/or negatives. National Center for Advancing Translational Sciences (NCATS), Rockville, MD National Institute of Health (NIH), Bethesda, Maryland
HIF-1 agonist assay protocol: HRE-bla ME-180 cells were dispensed at 2,000 cells per well in 6 uL of assay medium containing 0.5% dialyzed FBS into black wall/clear-bottom 1536-well plates using a Multidrop Combi (Thermo Scientific, Waltham, MA) dispenser. After the assay plates were incubated at 37C and 5% CO2 for 5 hrs, 23 nL of compounds dissolved in DMSO, positive controls or DMSO only was transferred to each well of the assay plate using a Pintool station (Kalypsys, San Diego, CA). The assay plates were incubated at 37C and 5% CO2 for 17 hrs. One uL of LiveBLAzerTM B/G FRET substrate (CCF4-AM) (Life Technologies) was added to each well using a Flying Reagent Dispenser (Aurora Discovery, San Diego, CA). After 2 hr incubation at room temperature, fluorescence intensity (405 nm excitation, 460 nm and 530 nm emissions) was measured using an Envision plate reader (PerkinElmer, Shelton, CT). To assess cell viability (and for data normalization), 4uL of CellTiter-Glo (Promega) was added to the assay plate using the BioRAPTR dispenser and incubated at room temperature for 30 min. Luminescence signal was obtained using the ViewLux microplate reader (PerkinElmer) using a clear emission mirror, and a 15 sec exposure time, 1x binning settings.
Potency is read from the fitted curve at half-maximal effect.

Row | Structure (SMILES) | activation | Potency
1 | CC1(C)CCC[C@]2(C)[C@@H]1CC[C@@]13C[C@@H](CC[C@H]12)C(C)(O)C3 (stereo not given in full) | 3.3% (inactive) | 
2 | C[C@@H](CCC[C@]1(C)C(=O)C=C[C@]23C[C@H]4C[C@H](O[C@@]4(C)C2)C31)C(=O)N[C@@H](CO)C(=O)O (stereo not given in full) | 2.49% (inactive) | 
3 | CN1C(=O)C2C(N=CN2C)N(C)C1=O (stereo not given) | -0.814% (inactive) | 
4 | CC1(C)C=Cc2c(ccc3c2OC[C@@H](c2ccc(O)cc2O)C3)O1 | 1% (inactive) | 
5 | C/C(=C\[C@H](C)C(=O)CCCC1CC(=O)NC(=O)C1)[C@@H]1OC(=O)/C=C/CC/C=C/C[C@@H](O)[C@@H]1C | 8.84% (inactive) | 
6 | CCCCCCC[C@@H](C/C=C/CCC(=O)NCCc1c[nH]c2ccccc12)OC | -0.353% (inactive) | 
7 | C=C[C@]1(C)CC[C@@H]([C@H](C)C(=O)/C=C/C(C)C)O1 | 5.87% (inactive) | 
8 | CN1CC[C@]2(c3cccc4c3N[C@@H]3N(C)CC[C@]43[C@@]34CCN(C)[C@@H]3Nc3ccccc34)c3ccccc3N[C@H]12 | 8.25% (inactive) | 
9 | O=C(OC1Cc2c(O)cc(O)cc2OC1c1cc(O)c(O)c(O)c1)c1cc(O)c(O)c(O)c1 (stereo not given) | 1.64% (inactive) | 
10 | COc1ccc2cc(NC(=O)C3=NO[C@H]4[C@H](O)C=C[C@@H](Cl)[C@@]4(O)C3)c(=O)oc2c1OC | -1% (inactive) | 
11 | O=C1CC(c2cc(O)cc(O)c2)Oc2cc(O)ccc21 (stereo not given) | 0.78% (inactive) | 
12 | CO[C@H]1/C=C/CC[C@@H](S[C@@H]2O[C@H](CO)[C@@H](O)[C@H](O)[C@H]2O)CC(=O)O[C@@H](/C(C)=C/[C@H](C)C(=O)CCCC2CC(=O)NC(=O)C2)[C@@H](C)[C@@H]1O | 2.41% (inactive) | 
13 | C=C1C(=O)O[C@H]2[C@H]1CC/C(CO)=C\CC[C@@]1(C)O[C@@H]21 | 8.23% (inactive) | 
14 | C=C(C)CC[C@H](Cc1c(O)cc(O)c2c1O[C@H](c1ccc(O)cc1O)CC2=O)C(=C)C | 2.88% (inactive) | 
15 | O=C1c2c(O)cc(O)cc2O[C@@H](c2ccc(O)cc2)[C@@H]1c1c(O)cc(O)c2c(=O)cc(-c3ccc(O)c(O)c3)oc12 | 8.71% (inactive) | 
16 | O=c1cc(-c2ccc(O)cc2)oc2c([C@@H]3OC(CO)[C@H](O)[C@@H](O)[C@H]3O)c(O)cc(O)c12 (stereo not given in full) | -0.478% (inactive) | 
17 | C/C(=C\[C@H](C)C(=O)CCCC1CC(=O)NC(=O)C1)C(O)[C@@H](C)[C@H](O)C/C=C/CC/C=C/C(=O)O (stereo not given in full) | 3.09% (inactive) | 
18 | CC[C@H](C)C(NC(=O)[C@@H](NC)C(C)C)C(=O)NC1C(=O)N(C)[C@@H](C(C)O)C(=O)N[C@@H](C(C)C)C(=O)N(C)[C@@H](CC(C)C)C(=O)NC(C(C)C)C(=O)N(C)[C@@H](C(C)C)C(=O)N(C)[C@@H](Cc2c[nH]c3cccc(OC)c23)C(=O)N[C@@H](C(C)C)C(=O)N[C@@H]([C@H](O)c2ccccc2)C(=O)N[C@@H](C(C)C)C(=O)O[C@@H]1C (stereo partly drawn) (H-[NMeV][ξIle][ξThr(3R)(O-yl)][NMeThr(3ξ)]V[NMeL][ξV][NMeV][NMeTrp(4-OMe)]V[Phe(3R-OH)]V; ester 3-C) | 1.64% (inactive) | 
19 | COc1ccc(/C=C2\COc3cc(O)ccc3C2=O)cc1 | -1.1% (inactive) | 
20 | CN1CC[C@]2(c3cccc4c3N[C@@H]3N(C)CC[C@]43[C@@]34CCN(C)[C@@H]3Nc3c([C@]56CCN(C)[C@H]5Nc5ccccc56)cccc34)c3ccccc3N[C@H]12 |  | 9.41 µM (active)

Row | Structure (SMILES) | activation | Potency
21 | CO[C@@H]1[C@H](O)[C@@H](C)O[C@@H](OC[C@H]2/C=C/C=C/C(=O)C(C)C[C@H](C)C(O[C@@H]3O[C@H](C)CC4(OC(=O)O[C@@H]4C)C3O)[C@@H](C)/C=C/C(=O)OC2C)[C@@H]1OC (stereo not given in full) | -1.32% (inactive) | 
22 | CC(=O)O[C@H]1CC[C@@]2(C)C(CC[C@]3(C)C2CC=C2C4CC(C)(C)CC[C@]4(C)CC[C@]23C)C1(C)C (stereo not given in full) | 2.86% (inactive) | 
23 | CO[C@@H]1[C@H](O)[C@@H](C)O[C@@H](OC[C@@H]2C(C)OC(=O)/C=C/[C@H](C)C(O[C@@H]3O[C@H](C)CC4(OC(=O)O[C@@H]4C)C3O)[C@@H](C)CC(C)C(=O)CC[C@H]3OC23)[C@@H]1OC (stereo not given in full) | -1.55% (inactive) | 
24 | C/C1=C/[C@@H](C)[C@H](O)C/C=C/CC/C=C/C(=O)O[C@@H]1[C@H](C)C(=O)/C=C/CC1CC(=O)NC(=O)C1 | 6.4% (inactive) | 
25 | C=CC(=C)CC[C@]1(C)[C@H]2C[C@H](OC(=O)C(C)CC)C=C3[C@H](OC(C)=O)O[C@H](OC(C)=O)[C@@]32[C@H](OC)C[C@@H]1C (stereo not given in full) |  | 19.3 µM (active)
26 | C[C@@H]1C[C@H]2C[C@]3(CCCCN3C)[C@@H]3C[C@H]2[C@H](C1)N(C)C3 | 5.66% (inactive) | 
27 | CC1C(=O)C23CCC1C[C@@]21O[C@H]2C(C)(C)C=CC(=O)[C@@]23COC1=O (stereo not given in full) | 0.347% (inactive) | 
28 | C[C@@]12CCC[C@@](C)(C(=O)O)[C@H]1C[C@@H](O)[C@]13C[C@H]4C[C@H](O[C@@]4(C)C1)[C@@H]23 | -1.25% (inactive) | 
29 | COc1cc(/C=C/C(=O)O)ccc1O | -0.764% (inactive) | 
30 | C/C=C1/CC[C@@H]2c3[nH]c4ccccc4c3CCN2C1 | 2.28% (inactive) | 
31 | C=C1C[C@@]23C=CC(=O)[C@@](C)(CCC(=O)Nc4c(OC5O[C@H](CO)[C@@H](O)[C@H](O)[C@H]5O)ccc(C(=O)O)c4O)C2C[C@@H]1CC3 (stereo not given in full) | 2.5% (inactive) | 
32 | O=C(O)CC1OCc2c(O)cccc21 (stereo not given) | -2.29% (inactive) | 
33 | Oc1ccc(C2c3c(O)cc(O)cc3[C@@H]3C(c4ccc(O)cc4)c4c(O)cc(O)cc4[C@H]23)cc1 (stereo not given in full) | 8.45% (inactive) | 
34 | C/C=C/c1cc(OC)c2c(c1)[C@@H](C)[C@H](c1ccc(O)c(OC)c1)O2 | 1.61% (inactive) | 
35 | COc1c(O)cc2oc(-c3ccccc3)cc(=O)c2c1O | 4.29% (inactive) | 
36 | O=C1C[C@@H](c2ccc(O)c(-c3c(O)cc(O)c4c3O[C@H](c3ccc(O)cc3)CC4=O)c2)Oc2cc(O)cc(O)c21 | -2.09% [at 22.9 µM] (inactive) | 
37 | CC(C)(Br)[C@@H](Cl)C[C@H](Br)[C@](C)(Cl)/C=C/Br | 3.13% (inactive) | 
38 | C[C@@]12C[C@@H](C[C@H]3C(=O)O[C@@H](c4ccoc4)[C@H](OC(=O)c4ccccc4)[C@@H]31)OC2=O | -1.17% (inactive) | 
39 | CCCCCC[C@H](CCCCC[C@@H](O)C(N)=O)OC(=O)[C@@H]1CC=CN1C(=O)c1ccccc1O | 0.25% (inactive) | 
40 | Oc1ccc([C@H]2Oc3ccc(/C=C/c4cc(O)cc(O)c4)cc3C2c2cc(O)cc(O)c2)cc1 (stereo not given in full) | 2.69% (inactive) | 
